The values that follow come from article PMC4336329 (PLoS ONE, 2015).

The whole screen tested about 310,000 compounds, of which about 14,000 (4.5%) showed an effect of 50% or more. Effects have a minus sign here. The sample as a whole holds a higher share of strong results than the screen did.
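Also: peak tail current of the secondary pulse compared with the same well before compound.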

Sequence of human ether-à-go-go-related gene (hERG) potassium channel (Q12809 whole entry, looked up): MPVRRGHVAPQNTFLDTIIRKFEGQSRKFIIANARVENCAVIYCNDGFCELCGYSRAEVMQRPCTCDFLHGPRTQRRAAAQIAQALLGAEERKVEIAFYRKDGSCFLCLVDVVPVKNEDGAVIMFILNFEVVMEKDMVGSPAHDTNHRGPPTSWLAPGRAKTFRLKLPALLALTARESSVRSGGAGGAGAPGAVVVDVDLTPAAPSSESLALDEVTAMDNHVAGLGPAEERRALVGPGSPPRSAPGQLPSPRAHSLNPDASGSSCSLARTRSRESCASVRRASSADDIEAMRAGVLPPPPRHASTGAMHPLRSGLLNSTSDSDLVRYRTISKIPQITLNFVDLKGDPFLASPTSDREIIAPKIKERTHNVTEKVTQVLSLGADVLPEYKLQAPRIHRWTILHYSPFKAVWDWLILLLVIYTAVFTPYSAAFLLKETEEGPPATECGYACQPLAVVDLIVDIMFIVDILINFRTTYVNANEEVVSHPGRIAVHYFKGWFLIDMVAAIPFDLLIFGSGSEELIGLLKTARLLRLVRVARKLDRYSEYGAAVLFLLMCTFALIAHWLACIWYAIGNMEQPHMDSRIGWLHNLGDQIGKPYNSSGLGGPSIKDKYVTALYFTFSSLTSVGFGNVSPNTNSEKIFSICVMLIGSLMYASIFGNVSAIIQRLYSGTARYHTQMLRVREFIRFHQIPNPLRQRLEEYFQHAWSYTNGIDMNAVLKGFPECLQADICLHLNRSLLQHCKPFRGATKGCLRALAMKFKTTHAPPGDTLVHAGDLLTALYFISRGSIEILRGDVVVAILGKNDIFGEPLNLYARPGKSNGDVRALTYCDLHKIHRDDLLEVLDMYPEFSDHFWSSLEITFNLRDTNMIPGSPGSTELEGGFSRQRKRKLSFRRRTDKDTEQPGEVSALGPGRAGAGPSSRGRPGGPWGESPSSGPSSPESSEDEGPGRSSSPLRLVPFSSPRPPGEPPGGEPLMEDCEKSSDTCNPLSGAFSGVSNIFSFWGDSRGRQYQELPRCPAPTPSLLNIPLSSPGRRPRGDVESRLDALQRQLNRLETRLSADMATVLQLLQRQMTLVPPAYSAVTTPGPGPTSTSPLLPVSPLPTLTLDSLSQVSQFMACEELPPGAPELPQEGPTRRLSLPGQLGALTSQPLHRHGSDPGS

The assay has as its target human ether-à-go-go-related gene (hERG) potassium channel (human, UniProt Q12809). Briefly: primary screen, population patch clamp on CHO cells stably expressing hERG; higher = less effect of the substance.
For `CC(C)=CCCC(C)CN1CCC(O)CC1` (centres unmarked), the “hERG current change (%, negative = inhibition) at 10uM” value was -2.96%.

`CCOc1cccc2sc(N(CCN(CC)CC)C(=O)c3ccc(S(=O)(=O)N4CCCC4)cc3)nc12.Cl`: the “hERG current change (%, negative = inhibition) at 10uM” value came to -24.2%. Next, `COc1ccc(CCC(C)N2CCc3ccccc3C2)cc1` (centres unmarked): -61.7%.

In the case of `O=C(Nc1ccc2c(c1)OCO2)Nc1ccc(Cl)cc1Cl`, the “hERG current change (%, negative = inhibition) at 10uM” value is given as 9.53%. For `Cc1cc(Cl)ccc1OCC(=O)Nc1cccc(S(=O)(=O)N2CCCC2)c1`, the “hERG current change (%, negative = inhibition) at 10uM” value is recorded as -1.87%. As for `Cc1nc2cc(NC(=O)Nc3cccc4ccccc34)ccc2n1C`, the “hERG current change (%, negative = inhibition) at 10uM” value is given as 2.53%.

As to `O.O=C1NC2(O)C(=O)c3ccccc3C2(O)N1` (centres unmarked), the “hERG current change (%, negative = inhibition) at 10uM” value is listed as 11%. Next, `COc1ccc(OC)c(CN2CCN(c3ccccc3OC)CC2)c1`: -32.7%; `O=[N+]([O-])c1ccc(N2CCN(CCO)CC2)cc1NCc1ccco1`: -32.2%; `CN1CCN(c2ccc(S(=O)(=O)N3CCCCC3)cc2NC(=O)Cc2ccccc2F)CC1`: -31%. Turning to `CC1(C)CC2CC(C)(CN2CC(O)c2ccccc2)C1.O=C(O)C(=O)O` (centres unmarked), the “hERG current change (%, negative = inhibition) at 10uM” value was determined as -42.5%. As for `Cn1c(=O)cc(SCC(=O)NCCN2CCN(c3ccccc3F)CC2)c2cc(Cl)ccc21`, the figure is -54.1%. As for `COc1ccc(C(=O)NC2CC2)cc1OC1CCN(Cc2ccc(F)cc2Cl)CC1`, the figure is -70.9%; as for `CCCCNc1nc2c(c(=O)n(C)c(=O)n2C)n1CCC`, 9.61%; as for `CC(NCC1(N2CCOCC2)CCCCC1)C(=O)Nc1ccc(Cl)cc1Cl.O=C(O)C(=O)O` (centres unmarked), -74.6%. Next, `Cc1cccc(C)c1NC(=O)CN(C)CC(=O)Nc1sc2c(c1C(N)=O)CCC2`: -33.9%; `CCOC(=O)C1(Cc2cccc(F)c2)CCN(Cc2ccc(COC)o2)CC1`: -23.5%; `CC1CCN(S(=O)(=O)c2ccc3c(c2)N(CC(=O)NCCCN2CCCC(C)C2)C(=O)CS3)CC1` (centres unmarked): -20.6%. Consider `COc1ccc(N2C(=O)CC(N3CCCC4CCCCC43)C2=O)cc1` (centres unmarked), for which the “hERG current change (%, negative = inhibition) at 10uM” value is recorded as 1.28%. On to `CSc1oc(-c2ccc(F)cc2)nc1S(=O)(=O)c1ccc(F)cc1`, for which the “hERG current change (%, negative = inhibition) at 10uM” value is 3.51%. In the case of `CCOC(=O)c1c(NC(C)=O)sc2c(OCC(O)CN(CC)CC)c(Br)ccc12` (centres unmarked), the “hERG current change (%, negative = inhibition) at 10uM” value is recorded as -51.3%. Next, `Cc1ccccc1OC(C)C(=O)NCCC1=CCCCC1` (centres unmarked): -1.85%; `O=C(COc1ccccc1)NC1CCCc2ccccc21` (centres unmarked): -19.3%. Turning to `CN(C)c1cc(-c2ccc(Cl)cc2)oc(=O)c1Cl`, the “hERG current change (%, negative = inhibition) at 10uM” value is listed as -6.67%. For `COc1cc(CN2CCN(c3cccc(C)c3C)CC2)cc(OC)c1O`, the “hERG current change (%, negative = inhibition) at 10uM” value is reported as -45.4%. Next, `COc1ccc(NC(=S)NCc2ccco2)cc1`: 9.23%; `Cc1ccc(NC(=O)CS(=O)CC(=O)NC2CCN(Cc3ccccc3)CC2)c(C)c1` (centres unmarked): -3.54%.

`O=C(CSc1ncccn1)Nc1ncc(C(F)(F)F)cc1Cl`: the “hERG current change (%, negative = inhibition) at 10uM” value is given as 47.2%. With `CCC(=O)N(c1nnc(SCC(=O)NN2C(=O)NC3(CCC(C)CC3)C2=O)s1)C1CC1` (centres unmarked), the “hERG current change (%, negative = inhibition) at 10uM” value amounted to -5.47%. Consider `Cc1nc(SCC(=O)N2CCCCC2)c2c(C)c(C)sc2n1`, for which the “hERG current change (%, negative = inhibition) at 10uM” value is -11.7%. With `O=C1NC(=O)N(CCc2ccc(F)cc2)C(=O)/C1=C/c1cccs1`, the “hERG current change (%, negative = inhibition) at 10uM” value is 16.1%. In the case of `CSc1ccc(/C=N/n2c(C3CCCCC3)n[nH]c2=S)cc1`, the “hERG current change (%, negative = inhibition) at 10uM” value was 21.9%. Take `CCOc1ccc(N(CC(=O)NC2CCCC2)C(=O)CCCC(=O)Nc2ccccn2)cc1`: the “hERG current change (%, negative = inhibition) at 10uM” value is recorded as -10.8%. As for `Nc1ccccc1SSc1ccccc1N`, the figure is 27.7%; as for `COc1ccc2c(c1OC)C(=O)OC2Nc1nc(-c2ccccc2)cs1` (centres unmarked), 8.12%; as for `CNC(=O)NC(=O)CN1C(=O)NC2(CCOc3ccccc32)C1=O` (centres unmarked), 18.9%. Take `O=C(CN1CCN(Cc2ccccc2)CC1)Nc1ccc(Cl)cn1`: the “hERG current change (%, negative = inhibition) at 10uM” value was -74.5%. For the compound `CCc1ccc(CNC(=O)c2ccc(OC3CCN(C(C)=O)CC3)c(OC)c2)nc1`, the “hERG current change (%, negative = inhibition) at 10uM” value is listed as 8.11%.

Take `O=C(O)C1=C[C@H](c2ccc(Br)cc2)C[C@H](OCc2ccc(CO)cc2)O1`: the “hERG current change (%, negative = inhibition) at 10uM” value is 15.1%. Consider `CC(C(=O)c1ccccc1)n1cnc2ccccc2c1=O` (centres unmarked), for which the “hERG current change (%, negative = inhibition) at 10uM” value is on record as -2.46%.

With `COc1ccc(OCCC(=O)OCC(=O)NCCc2ccccc2)cc1`, the “hERG current change (%, negative = inhibition) at 10uM” value is reported as 6.65%. As for `O=C(O)/C(=C\c1ccccc1)c1ccccc1`, the “hERG current change (%, negative = inhibition) at 10uM” value stood at -0.424%. With `Cn1c(SCC(N)=O)nnc1-c1ccc(S(=O)(=O)N2CCCC2)cc1`, the “hERG current change (%, negative = inhibition) at 10uM” value is 4.87%. For `Cc1cccc(N2CC(O)(c3cccs3)[N+]3=C2CCCC3)c1C.[Br-]` (centres unmarked), the “hERG current change (%, negative = inhibition) at 10uM” value is -43.5%. With `CCCCSCCCNC(=O)c1cn(CC)c2ccc(S(=O)(=O)N3CCOCC3)cc2c1=O`, the “hERG current change (%, negative = inhibition) at 10uM” value was -44.9%. As for `CN(CCCC1CCCC1)C(=O)CCc1nnc(-c2ccccc2)o1`, the figure is -22.7%.

Turning to `COc1cc2[nH]c(=O)n(CCCC(=O)N3CC=C(c4ccccc4)CC3)c(=O)c2cc1OC`, the “hERG current change (%, negative = inhibition) at 10uM” value is listed as -12.9%.

As to `CCCCN(CCCC)CCNC(=O)c1cn(CC)c2ccc(S(=O)(=O)N3CCc4ccccc4C3)cc2c1=O`, the “hERG current change (%, negative = inhibition) at 10uM” value is -78.8%. Next, `Cc1c(NS(=O)(=O)c2cccc(C(=O)NCc3ccncc3)c2)c(=O)n(-c2ccccc2)n1C`: 6.38%; `CC1CCN(C(=O)COc2cccc3c2CCN(Cc2ccccc2)C3=O)CC1`: -36%; `c1ccc(NC2=NCCN2CCC2CCCC2)cc1`: -24%. With `CCN1CCCC1Cn1cnc2c([nH]c3cc(OC)ccc32)c1=O` (centres unmarked), the “hERG current change (%, negative = inhibition) at 10uM” value is on record as -63.8%. As for `COc1ccc2c(c1OC)C(=O)N(c1ncn[nH]1)C2`, the figure is 13.5%.

On to `COc1ccc(-c2nc(C#N)c(N3CCN(C(=O)c4ccco4)CC3)o2)cc1OC`, for which the “hERG current change (%, negative = inhibition) at 10uM” value is given as 0.504%. Next, `COc1ccc(-c2nc(CSCC(=O)N3CCN(C)CC3)c(C)o2)cc1OC`: 11.7%; `COc1ccc(CN2CCN(CCCc3ccccc3)C(CCO)C2)c(OC)c1` (centres unmarked): -72.9%; `Cc1ccccc1NC(=S)N(CCN(C)C)C(C)c1ccco1` (centres unmarked): -12.1%. Turning to `CCCCOc1ccc(C(=O)N2CCN(c3ncccn3)CC2)cc1`, the “hERG current change (%, negative = inhibition) at 10uM” value came out at -9.16%. As for `Cn1c(=NC(=O)CS(=O)(=O)c2ccccc2)sc2cc([N+](=O)[O-])ccc21`, the figure is -36.5%.

With `Cc1ccc(C(=O)c2coc3ccc(O)c(Cl)c23)cc1`, the “hERG current change (%, negative = inhibition) at 10uM” value was -26.5%. As to `CCc1ccc(-c2nn(-c3ccccc3C)cc2C(=O)N2CCN(C3CCS(=O)(=O)C3)CC2)cc1` (centres unmarked), the “hERG current change (%, negative = inhibition) at 10uM” value was -1.98%. Consider `Nc1nnc(SCC(=O)Nc2ccc(F)c(Cl)c2)n1-c1ccccc1`, for which the “hERG current change (%, negative = inhibition) at 10uM” value was -70.7%.

With `O=C(/C=C/c1ccccc1Cl)NCc1ccccc1`, the “hERG current change (%, negative = inhibition) at 10uM” value is 10.2%.

In the case of `CCn1cc(C(=O)NCCc2ccccc2)c(=O)c2cc(S(=O)(=O)N(C)C)ccc21`, the “hERG current change (%, negative = inhibition) at 10uM” value stood at 7.05%. For `CC(=O)c1ccc(OCC(O)CN(C)CCOc2ccc(Br)cc2)cc1` (centres unmarked), the “hERG current change (%, negative = inhibition) at 10uM” value is listed as 23.4%.

Take `O=C(CSc1n[nH]c(=O)n1C1CC1)c1c[nH]c2ccccc12`: the “hERG current change (%, negative = inhibition) at 10uM” value is given as 9.29%. `COc1ccc2c(c1)C(=O)[C@H](O)[C@@H](c1ccc(OC)c(Br)c1)O2`: the “hERG current change (%, negative = inhibition) at 10uM” value is listed as 12.9%. In the case of `COC(=O)c1ccccc1NC(=S)N(Cc1ccc2c(c1)OCO2)Cc1cc2ccc(C)cc2[nH]c1=O`, the “hERG current change (%, negative = inhibition) at 10uM” value is given as 15.1%.

Regarding `COc1cc(N)c(Cl)cc1C(=O)NC1CN2CCC1CC2.Cl.O` (centres unmarked), the “hERG current change (%, negative = inhibition) at 10uM” value was -11.1%. Regarding `COc1ccc(NC(=O)C2CCCN(c3c4c(nc5ncnn35)CCC4)C2)cc1OC` (centres unmarked), the “hERG current change (%, negative = inhibition) at 10uM” value stood at -11.7%. For `Nc1[nH]nc2c1NN(c1ccc(Cl)cc1Cl)N2`, the “hERG current change (%, negative = inhibition) at 10uM” value is on record as 12.4%. As for `CCn1c(CNC(=O)Cc2ccc(OC)cc2)nnc1SCC(=O)Nc1nccs1`, the figure is -5.75%; as for `COC(=O)c1ccccc1NC(=S)NC(=O)c1ccc2c(c1)OCO2`, 32.6%.

Consider `CCOC(=O)C1=c2s/c(=C\c3cccnc3)c(=O)n2C(N)=C(C(=O)OC)C1c1cccnc1` (centres unmarked), for which the “hERG current change (%, negative = inhibition) at 10uM” value is on record as 14.7%. In the case of `O=C(Nc1cccc(-c2nnc(-c3ccccc3)o2)c1)C1CC1`, the “hERG current change (%, negative = inhibition) at 10uM” value is given as -19.3%. Turning to `CC(COc1ccccc1)N1CCC(CO)(Cc2ccccc2)CC1` (centres unmarked), the “hERG current change (%, negative = inhibition) at 10uM” value is -50.6%.

Turning to `CCOc1ccccc1N1CCN(CC(=O)Nc2ccccc2C(=O)NC2CC2)CC1`, the “hERG current change (%, negative = inhibition) at 10uM” value is on record as -70.2%. Regarding `CSc1ccc(C(=O)C2CCCN(CCCn3cccn3)C2)cc1` (centres unmarked), the “hERG current change (%, negative = inhibition) at 10uM” value is on record as -76.8%.

In the case of `COc1ccc(CCC(=O)Nc2ccc3c(c2)OCO3)cc1`, the “hERG current change (%, negative = inhibition) at 10uM” value is reported as 2.6%. For `Cc1sc2nc(C(C)Nc3ccccc3N3CCOCC3)[nH]c(=O)c2c1C` (centres unmarked), the “hERG current change (%, negative = inhibition) at 10uM” value is 11.1%.

Take `COc1ccc(-c2[nH]ncc2CN2CCC(OCc3cccnc3)CC2)c(F)c1`: the “hERG current change (%, negative = inhibition) at 10uM” value stood at -37.1%.

`Fc1cccc(Nc2nc(-c3ccncc3)nc3ccccc23)c1`: the “hERG current change (%, negative = inhibition) at 10uM” value was 15.4%. Regarding `Cc1ccn2c(CNC(C)c3cn(C)nc3C)c(C(=O)N3CCCCCC3)nc2c1` (centres unmarked), the “hERG current change (%, negative = inhibition) at 10uM” value was 0.193%.
